Hits are enriched below; roughly 19% of the tested compounds scored in any of these assays.
DT40 TDP1 CPT = growth inhibition of DT40 Tdp1-/-;hTDP1 cells with camptothecin (screen for TDP1 inhibitors); chicken DT40 Tdp1-/-;hTDP1 cells + 20 nM CPT, ATP luminescence, 48 h; AID 686979; Potency, µM (highest dose often 46.2 µM), without a hit: top-dose activity change, negative = growth inhibition, most hits filed as inhibitors; 12% of 420,000 active; further: potency means the concentration at half of the fitted maximal effect; on the % scale 0 is the no-effect control and ±100 the full control effect; nearly all actives have a fitted effect of over 55% in size
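Chicken DT40 Tdp1-/- cells complemented with human TDP1, 400 cells/well, exposed to compounds plus 20 nM camptothecin for at least 48 h at 37 C; viability read as ATP content by CellTiter-Glo luminescence.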
Chronic BCR inh = blocks chronic active B-cell receptor signaling; 0.05% of 340,000 active; AID 493014; Potency, µM (titrated, usually from 46.1 µM), for the others: at the highest dose activity change, negative = inhibition, actives largely listed as inhibitors; ABC-DLBCL IkBa-CBG/CBR reporter, luminescence ratio, 4 h; active means well fitted inhibition curve with a large enough effect in the signal ratio, with a control signal flat, not every such curve was filed as active; inconclusive means small, poorly fitted or top-dose-only effect, or effect the other way, or a change in a side signal; the % refers to the signal ratio;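 further: potency means the concentration at half of the fitted maximal effect; plate controls were basal doxycycline-induced cells for no effect and cells given 10 µM MG132 for full effect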
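TMD8 ABC-DLBCL cells carrying doxycycline-inducible green luciferase fused to IkappaBalpha plus unfused red luciferase were exposed to compounds (up to 46 uM) for 4 hrs at 37C. Activity came from the overlap-corrected green/red luminescence ratio.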
SW480 rerep = DNA re-replication induction in SW480 cells | SW480 DNA re-replication, Hoechst DNA content imaging, 48 h | Potency, µM (series often up to 46.1 µM), for the others: at the highest dose re-replication activation, usual class: activators | 1.8% of 340,000 active | AID 624297; further: potency means the concentration at half of the fitted maximal effect; % of control where 0% means no effect; nearly all actives have a fitted effect of over 55% in size
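Quantitative HTS format with DMSO vehicle controls; 48 hr drug incubation at 37 C, then 40 min Hoechst staining and scanning imager measurement at 405 nm excitation.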
IL1B secr inh = inhibitors of inflammasome signaling (IL-1 beta secretion) | AID 743279 | activity change, % at 57.5 µM | THP-1 LPS/ATP IL-1B secretion, AlphaLISA, 16 h; hits give low values | 4.7% of 360,000 active; in the data active means activity change below about -50%; inconclusive means mostly about -30% to -49%; further: on the % scale 0 is the no-effect control and ±100 the full control effect
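Secreted IL-1B measured by AlphaLISA bead assay after 16 h compound exposure of THP-1 cells; compounds (final up to 57.5 uM) added 1 h before LPS (250 ng/mL) and ATP (1.25 mM) stimulation; lower signal means less secretion.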
MCF10A rerep = DNA re-replication induction in MCF 10a cells; MCF 10A DNA re-replication, Hoechst nuclear intensity, 48 h; Potency, µM (titrated, usually from 46.1 µM), without a hit: at the highest dose activity, positive = re-replication, usual class: activators; 2.9% of 350,000 active; further: potency means the concentration at half of the fitted maximal effect; % of control where 0% means no effect; nearly all actives have a fitted effect of over 50% in size
DT40 TDP1 no CPT = qHTS for Inhibitors of human tyrosyl-DNA phosphodiesterase 1 (TDP1): qHTS in cells in absence of CPT; DT40 Tdp1-/- hTDP1 cells, no CPT, ATP luminescence, 48 h; Potency, µM (top dose mostly 46.2 µM), for inactives: at the highest dose activity change, negative = growth inhibition, most hits filed as inhibitors; 15% of 420,000 active; AID 686978, 2013; further: potency means the concentration at half of the fitted maximal effect; on the % scale 0 is the no-effect control and ±100 the full control effect; nearly all actives have a fitted effect of over 55% in size
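Growth of hTDP1-complemented DT40 Tdp1-knockout cells is measured by ATP luminescence after at least 48 hr compound exposure at 37 °C, with DMSO substituting for the 20 nM CPT used in the parallel screen.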
* marks the source's active call; other numbers are inactive results; ? = inconclusive; . = no result shown; [ ] = remark or other dose. Unless noted, the call rests on the fitted dose curve; in most records, active means well fitted curve in the direction sought with a large enough effect; inconclusive means small, poorly fitted or top-dose-only effect, or another doubt; inactive means no such curve, though single readings can be large; an effect the other way counts as inactive or inconclusive.

SMILES | DT40 TDP1 CPT | Chronic BCR inh | SW480 rerep | IL1B secr inh | MCF10A rerep | DT40 TDP1 no CPT
C=CCn1c(C)nnc1SCC(=O)Nc1nccs1 | 8% | 0% | 0% | -13 | 6% | 17%
O=C(OC(C(=O)NCc1ccco1)c1ccc(Cl)cc1)c1cccs1 (centres undefined) | ? | -1% | -16% | 14 | 1% | ?
CCOC(=O)Nc1cc2c(cc1[N+](=O)[O-])-c1ccccc1C2=O | ? | . | -2% | 16 | 0% | -7%
O=[N+]([O-])c1ccc(NCc2ccccc2N2CCC(CO)CC2)nc1 | ? | 0% | -13% | -6 | 2% | ?
CCOCCn1c(CN2CCC(Cc3ccccc3)CC2)nc2c1c(=O)n(C)c(=O)n2C | 18µM* | -1% | 6% | 40 | -13% | 11µM*
COCCNC(=O)CCc1c(C)n(C)c2cc(-c3cc(OC)c(OC)c(OC)c3)nn2c1=O | -6% | . | . | . | . | 1%
COc1cccc2sc(Nc3nc4ccc(NC(C)=O)cc4s3)nc12 | ? | -1% | ? | 52 | 3.3µM* | ?
CC(NC(=O)c1cccnc1)C(c1cccs1)N1CCN(c2ccccc2F)CC1 (centres undefined) | 23µM* | -4% | 54% | -1 | -2% | ?
O=C(C(=O)N1CCN(c2ccccc2)CC1)c1ccccc1 | 14% | . | . | -7 | . | -1%
Clc1ccc(-c2csc3ncnc(Cl)c23)cc1 | ? | -11% | 21µM* | -89* | 18µM* | 16µM*
O=C(c1cnccn1)N1CCC2(CCN(Cc3nccs3)CC2)CC1 | 7% | . | . | . | . | -1%
COc1ccc(Nc2n[nH]c(C)c2[N+](=O)[O-])cc1 | -18% | 6% | 0% | -10 | -3% | -19%
O=C(NC1CCCc2ccccc21)c1ccccc1 (centres undefined) | -18% | 1% | 12% | 5 | 1% | ?
COC(=O)c1ccc2nc(-c3ccc(F)cc3)c(Cc3ccccc3OC)n2c1 | 21µM* | . | . | 24 | . | 18µM*
Cc1ccc(C)c(NC(=S)c2ccccn2)c1 | 18µM* | ? | ? | -101* | ? | 18µM*
C[C@H](CO)N1C[C@H](C)[C@@H](CN(C)C(=O)Nc2ccc(C(F)(F)F)cc2)Oc2c(cccc2N(C)C)C1=O | ? | 0% | 1% | 12 | -4% | 23µM*
CCOC(=O)C1(C)CCN1C(=O)c1ccco1 (centres undefined) | -19% | . | . | 11 | . | -2%
COc1ccc(NC(=O)C2=C(C)Nc3nc(SCc4ccc(C)cc4C)nn3C2c2cccc(OC)c2OC)cc1 (centres undefined) | -11% | . | . | . | . | -20%
CC1CC(Nc2ccccc2)c2ccccc2N1C(=O)c1cccnc1 (centres undefined) | 9.2µM* | -17% | 9% | 0 | ? | 4.6µM*
O=C(Cn1nnc(-c2cc(Cl)ccc2-n2cnnn2)n1)N1CCCc2ccccc21 | ? | 3% | -2% | -11 | ? | 21µM*
N#Cc1cc(-c2ccccc2)nn1-c1ccccc1 | ? | ? | 0% | 16 | 17% | 21µM*
Cc1ccccc1C(OCC(O)CN1CCN(CCO)CC1)c1ccccc1 (centres undefined) | -11% | 0% | -10% | ? | -1% | 8%
O=C(Nc1cccc2nsnc12)c1cc2c(cc1Cl)Sc1nccn1S2(=O)=O | 23µM* | . | 5% | 6 | 3% | ?
COc1cccc(C2C(=O)N(C3CCCCC3)CC(=O)N2Cc2ccc(Cl)cc2)c1 (centres undefined) | ? | 4% | . | . | . | ?
Cc1ccc(OCC(=O)N(C)CC(=O)Nc2ccc(F)c(F)c2F)cc1 | -25% | 4% | ? | -65* | 2% | -3%
SMILES | DT40 TDP1 CPT | Chronic BCR inh | SW480 rerep | IL1B secr inh | MCF10A rerep | DT40 TDP1 no CPT
NC(=O)c1c(NC(=O)c2ccc([N+](=O)[O-])o2)sc2c1CCCC2 | ? | -8% | 1.5µM* | . | 2.6µM* | ?
C=CCOc1c(CNC2CCCC2)cc(Cl)cc1OC | ? | 3% | 4% | -72* | ? | ?
Cc1ccc2nc(CO)[nH]c2c1 | 7% | . | . | . | . | -2%
CCOc1cccc(C2c3[nH]c4ccccc4c3CCN2C(=O)CSCc2ccc(F)cc2)c1 (centres undefined) | 18µM* | . | . | . | . | 26µM*
O=C(CCCC(=O)N/N=C/c1ccccc1C(=O)O)N/N=C/c1ccccc1C(=O)O | -20% | 0% | 0% | 10 | -4% | -19%
N#Cc1ccccc1NC(=O)Nc1cccc(Cl)c1 | 11% | . | 1% | 0 | 1% | -21%
CCOc1ccc(C(=O)N2CCC3(CC2)NCCc2[nH]cnc23)cc1OCC | 7% | -15% | -1% | 0 | 1% | 3%
CC(=O)Nc1ccc(/C(C)=N/NS(=O)(=O)c2ccccc2)cc1 | 5% | -10% | -4% | 14 | -3% | 14%
COC(=O)C(NC(=O)COc1ccccc1)(Nc1nc2c(s1)CCCC2)C(F)(F)F (centres undefined) | -12% | ? | -1% | 2 | 4% | ?
O=C(N/N=C/c1cccc([N+](=O)[O-])c1)c1ccc2nc[nH]c2c1 | -6% | ? | -4% | -18 | -2% | -10%
CCOc1ccc(/C=C/c2nc(C#N)c(N3CCC(C)CC3)o2)cc1 | 10µM* | . | . | . | . | 13µM*
O=C1CC(c2ccccc2)Cc2[nH]c(=O)c(-c3nc(-c4ccc(Cl)cc4)cs3)cc21 (centres undefined) | 0.58µM* | . | . | . | . | 0.65µM*
Cc1[nH]n(-c2ccccc2)c(=O)c1/C=N/N1C(=O)c2cccc3cccc(c23)C1=O | ? | ? | ? | 83 | 14%[9.22 µM] | 16µM*
COc1ccc(Nc2cc(C(=O)NCc3cccs3)c3ccccc3n2)cc1 | 2% | . | . | . | . | -14%
CCCN=C1N(C)C[C@@H]2[C@@H]3C(=O)N(C)C(=O)[C@@H]3[C@](Cc3ccccc3)(C(=O)OC)N12 | 9% | 2% | -43%[9.22 µM] | 7 | 27% | 0%
